# Test results from PubChem BioAssay (NCATS).
# Results filed as inconclusive are left out. The source made the active and inactive calls. Calls follow the shape of the dose curve; as a rule, active = well fitted curve in the direction sought with a large enough effect; inconclusive = small, poorly fitted or top-dose-only effect, or another doubt; inactive = no such curve, though single readings can be large or run the other way.
# Target: Calcium and integrin-binding protein 1 (Homo sapiens) (UniProt Q99828)
# Sequence (Q99828 whole entry, looked up): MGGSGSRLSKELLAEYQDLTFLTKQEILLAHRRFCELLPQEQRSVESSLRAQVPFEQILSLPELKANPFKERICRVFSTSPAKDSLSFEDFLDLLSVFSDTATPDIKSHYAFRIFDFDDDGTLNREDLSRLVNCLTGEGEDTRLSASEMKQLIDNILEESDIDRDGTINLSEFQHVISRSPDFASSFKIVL
# Test: Validation qHTS for Identification of Calcium Integrin Binding protein 1 (CIB1) Competitor (AID 1508618)
# Settings: CIB1-GST / FITC-alphaIIb peptide fluorescence polarization; series mostly up to 114 µM; activity change, negative = inhibition: at the top concentration
# In short: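 Displacement of FITC-alphaIIb peptide (100 nM) from CIB1-GST (1 uM) is monitored by polarization in quantitative HTS format; buffer carries 5 mM CaCl2 and 125 mM NaCl at pH 7.4, incubations are at room temperature.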
# % is scaled to controls: 0 for no effect and ±100 for the full control effect.
row,Compound,"activity change, negative = inhibition"
1,CNc1ncnc2c1ncn2[C@@H]1O[C@H](CO)[C@@H](O)[C@H]1O,10.5% (inactive)
2,NC(CCCP(=O)(O)O)C(=O)O (centres undefined),6.52% (inactive)
3,Cc1cc2c(cc1Cl)N(C(=O)Nc1ccc(Oc3cccnc3C)nc1)CC2,6.4% (inactive)
4,C[N+]1(C)CCC(OC(=O)C(c2ccccc2)c2ccccc2)CC1,4.56% (inactive)
5,Fc1cccc(/C=N/N=C/c2cccc(F)c2)c1,6.32% (inactive)
6,COc1ccccc1CNCCCCCCNCCCCCCCCNCCCCCCNCc1ccccc1OC,10.2% (inactive)
7,CCCCCCCCCCCCCCCC(=O)OC(CC(=O)O)C[N+](C)(C)C (centres undefined),-1.5% (inactive)
8,CC12C(=O)OC(=O)C1(C)C1CCC2O1 (centres undefined),-5.23% (inactive)
9,OC[C@H]1O[C@@H](n2cnc3c(NC4CCCCC4)ncnc32)[C@H](O)[C@@H]1O,-0.228% (inactive)
10,CN(C)c1nc(N)c(C(=O)N=C(N)N)nc1Cl,10.3% (inactive)
11,O=C(O)CNC(=O)C(CS)Cc1ccccc1 (centres undefined),9.95% (inactive)
12,O=C(O)CC1CCCc2ccccc2C1O (centres undefined),8.78% (inactive)
13,CC(=O)/C=C1\C(=O)N(C)c2ccccc21,0.703% (inactive)
14,Oc1cc2c(cc1O)CN(C(=S)NCCc1ccc(Cl)cc1)CCC2,-1.31% (inactive)
15,CCN(CC)c1ncnc2c1ncn2[C@@H]1O[C@H](COP(=O)(O)OP(=O)(O)C(Br)(Br)P(=O)(O)O)[C@@H](O)[C@H]1O,15.5% (inactive)
16,Cc1ccc(S(=O)(=O)/C=C/C#N)cc1,7.41% (inactive)
17,C=CC(C)=C[C@@]1(C)SC(=O)C(C)=C1O,10.4% (inactive)
18,CC(C)(C)c1ccc(S(=O)(=O)/C=C/C#N)cc1,3.18% (inactive)
19,O=[N+]([O-])c1ccc(CSc2ncnc3c2ncn3[C@@H]2O[C@H](CO)[C@@H](O)[C@H]2O)cc1,7.19% (inactive)
20,C[C@@H](CN1CCC(Cc2ccccc2)CC1)[C@@H](O)c1ccc(O)cc1,3.65% (inactive)
21,Clc1ccc(N2CCN(Cc3cc4ccccn4n3)CC2)cc1,16.8% (inactive)
22,CCCCCCCC/C=C\CCCCCCCC(=O)NCCO,-0.003% (inactive)
23,COc1ccc(NC(=O)/C=C/c2ccc(Cl)cc2)cc1,24.7% (inactive)
24,N#C/C(=C\c1ccc(-c2cc(Cl)ccc2Cl)o1)C(=O)Nc1cccc2ncccc12,-9.92% (inactive)
